From PubChem BioAssay AID2314 (National Center for Advancing Translational Sciences (NCATS), 2010)
The whole screen tested about 300,000 compounds, of which about 37,000 (12%) were called active. This excerpt belongs to a sample that is enriched for actives. A number with no mark means an inactive call. Cut-off read from the data, not from the text of the source: active = max response mostly above about 13% (no sharp cut-off); inactive = mostly below about 14%.

Experiment: Cycloheximide Counterscreen for Small Molecule Inhibitors of Shiga Toxin; note: read at 38.3 µM for the half of the compounds with a filed dose; 0% is about no effect
Conditions: cell reporter, cycloheximide protein synthesis inhibition counterscreen; hits give high values

Compared with `COc1ccccc1C1C(C(N)=O)=C(C)Nc2nc(CCCO)nn21` (stereo unspecified), `C=CCOC(=O)C1=C(C)N=C2SCCC(=O)N2C1/C=C/c1ccccc1OC` (stereo unspecified) is higher in max response: -5.85% for the first, -1.27% for the second.

Compared with `C[C@@H]1O[C@@H](OC[C@H]2O[C@@H](Oc3cc(O)c4c(c3)O[C@H](c3ccc(O)c(O)c3)CC4=O)[C@H](O)[C@@H](O)[C@@H]2O)[C@H](O)[C@H](O)[C@H]1O`, `COc1cc(C(=O)Nn2c(CC(C)C)nc3ccccc3c2=O)cc(OC)c1OC` is higher in max response: -3.85% for the first, -3.7% for the second.

Compared with `COC(=O)c1cc2occc2n1Cc1nc(-c2ccccc2C)oc1C`, `COc1cc(N=Cc2c(O)c3ccccc3oc2=O)c(OC)cc1Cl` is higher in max response: -1.91% for the first, 0.554% for the second.

First: CCOC(=O)C1(Cc2cccc(OC)c2)CCN(Cc2csc(C(C)=O)c2)CC1
Second: Cc1ccccc1OCC(=O)NNC(=O)c1cc(S(=O)(=O)N(C)C)ccc1N1CCCC1
The max response of the first is higher: -2.31% for the first, -2.55% for the second.

Going from `CCC(C(=O)NCCC(C)C)N(Cc1ccccc1Cl)C(=O)c1snc(C(N)=O)c1N` (stereo unspecified) to `CCC(=O)Nc1sc(C(=O)Nc2ccccc2)c(C)c1C(=O)OC`, the max response rises from -2.42% to 6.77%.

Compared with `COCCN(C(=S)Nc1cccc(Cl)c1C)C(C)c1ccco1` (stereo unspecified), `Cc1ccc(NC(=S)N(CCN2CCCCC2)Cc2ccco2)cc1C` is higher in max response: 5.55% for the first, 6.6% for the second.

Compared with `CCc1cccc(CC)c1NC(=O)COc1ccccc1C(=O)c1cc(C#N)c(=O)n(C2CCCCC2)c1`, `COC(=O)CCCC1=CC2=C(c3ccccc3)C(=O)C(C)(OC(=O)C3CCCC3)C(=O)C2=CN1c1ccc(OC)cc1` (stereo unspecified) is lower in max response: 5.88% for the first, -2.86% for the second.

Compared with `CCOc1ccc(CN(C)C(=O)c2ccc(=O)[nH]c2)cc1`, `COc1ccc(CNC(=O)CN(Cc2ccc(Cl)cc2)S(C)(=O)=O)cc1` is higher in max response: -4.67% for the first, -2.61% for the second.

Compared with `CC(NC(=S)Nc1ccc(S(N)(=O)=O)cc1)c1ccc2c(c1)OCO2` (stereo unspecified), `CCc1ccc(NC(=O)NC(C)c2ccc3c(c2)OCO3)cc1` (stereo unspecified) is higher in max response: -3.68% for the first, 0.596% for the second.

Going from `O=C(/C=C/c1ccc2c(c1)OCO2)NCc1ccc(F)cc1` to `CCc1c(C)sc(NC(=O)/C=C/c2ccc3c(c2)OCO3)c1C(=O)OC`, the max response rises from 9.99% to 16.3%.

Going from `CC(NC(=O)Nc1ccc2c(c1)OCO2)c1ccncc1` (stereo unspecified) to `CC(C)CNS(=O)(=O)c1ccc(C(=O)Nc2ccc3c(c2)OCO3)cc1`, the max response falls from 11.1% to -0.729%.

First: CCCC1OC23CCCCC2C(C#N)(C#N)C1(C#N)C(=N)O3 (stereo unspecified)
Second: Cc1ccc(C2C(C#N)C(C#N)N3CCCN23)cc1 (stereo unspecified)
The max response of the first is lower: -1.48% for the first, 14.4% for the second.

First: Cc1ccc(C23CC4CC(CC(C(=O)NCC(=O)O)(C4)C2)C3)cc1
Second: CC1(C)C(C=C(Cl)Cl)C1C(=O)N(Cc1ccc(Cl)cc1)C1CCS(=O)(=O)C1 (stereo unspecified)
The max response of the first is lower: -6.43% for the first, 3.61% for the second.

Compared with `COc1ccc(Oc2cn[nH]c2-c2ccc(OC)cc2O)cc1`, `CCc1ccc(NC(=O)Cn2nnc(C(=O)NCc3ccc(OC)cc3)c2N)cc1` is lower in max response: 2.15% for the first, -3.14% for the second.

First: Cc1ccc(Cl)cc1NC(=O)C1CCN(S(C)(=O)=O)CC1
Second: O=C(NCc1ccc(Cl)cc1)C1CCN(S(=O)(=O)c2cccs2)CC1
The max response of the first is higher: 8.41% for the first, -3.46% for the second.

Compared with `COc1ccc(Br)cc1C1C2C=CCC(C)C2C(=O)N1Cc1ccccc1` (stereo unspecified), `Cc1cccc([C@H]2[C@@H]3C=CC[C@@H](C)[C@@H]3C(=O)N2Cc2ccccc2)c1` is lower in max response: 2.32% for the first, -6.21% for the second.

Compared with `Cc1nccc(-c2ccc(-n3c(C)ccc3C)cc2)n1`, `Cc1ccc2cc(C)c(N3CCN(c4ccc(F)cc4)CC3)nc2c1` is higher in max response: 1.97% for the first, 10.1% for the second.

Compared with `O=C1OC(/C=C/c2ccccc2)=NC/1=C/c1ccco1`, `O=S(=O)(/C=C/c1ccccc1)NCCc1ccccn1` is higher in max response: -1.15% for the first, 10.5% for the second.

Compared with `COc1cc2c(cc1OC)C(c1ccccc1Br)NC(=O)C2` (stereo unspecified), `CN1CCc2ccccc2C1Cc1ccccc1NC(=O)c1sc2ccccc2c1Cl` (stereo unspecified) is higher in max response: 2.36% for the first, 5.79% for the second.

Compared with `Cc1nc(NC(=O)c2cccc(Cl)c2)sc1-c1csc(Nc2cccc(Cl)c2)n1`, `O=C(Nc1ccon1)c1cccc(Cl)c1` is higher in max response: -1.16% for the first, 8.4% for the second.

First: CCC(C)NC(=O)CSC1=Nc2ccccc2C2=NC(CCC(=O)NCc3ccco3)C(=O)N12 (stereo unspecified)
Second: O=C(CSC1=Nc2ccccc2C2=NC(CC(=O)NCc3ccco3)C(=O)N12)NCc1ccco1 (stereo unspecified)
The max response of the first is lower: 0.985% for the first, 6.84% for the second.

Going from `N#Cc1c(-c2ccccc2)nc(SCc2cccc(C(F)(F)F)c2)[nH]c1=O` to `Cc1cccc(-[n+]2c(-c3cccc(Br)c3)[nH]c3nc4ccccc4nc32)c1`, the max response falls from 4.14% to 0.81%.

Going from `CCCCCc1c(C)nc(N2CCN(Cc3ccc4c(c3)OCO4)CC2)[nH]c1=O` to `CCn1nc(C)c(CN2CCN(Cc3ccc(OC)c(C)c3C)C(CCO)C2)c1C` (stereo unspecified), the max response falls from -0.993% to -1.08%.

Compared with `O=C(/C=C/Nc1ccccc1)c1cnc(-c2ccccc2)s1`, `Cc1c(C(=O)NCc2ccccc2)cnn1-c1ccccc1` is higher in max response: 1.67% for the first, 22.7% for the second.

Compared with `O=S(=O)(c1ccc(F)cc1)n1ccc(-c2cnc(-c3ccccc3)s2)n1`, `O=S(=O)(c1ccccc1)c1nc(-c2ccccc2)oc1NCCCN1CCOCC1` is lower in max response: 1.13% for the first, -2.06% for the second.

First: Cc1cccc(N2CCN(S(=O)(=O)c3ccc4[nH]c(=O)c(=O)[nH]c4c3)CC2C)c1 (stereo unspecified)
Second: CC(=O)c1c(C)[nH]c(C(=O)OCC(=O)Nc2cc(S(=O)(=O)N3CCCCC3)ccc2C)c1C
The max response of the first is lower: -2.14% for the first, -1.55% for the second.

Compared with `COc1ccc(CCNC(=O)/C(C#N)=C2\N=C(NC(=O)c3cccs3)c3ccccc32)cc1`, `O=C(CCc1ccccc1)NNC(=O)c1ccc(Br)cc1` is higher in max response: -2.25% for the first, 5.92% for the second.

Going from `Cc1ccc2nc(S(=O)(=O)O)[nH]c2c1` to `Cc1c(C)c(C)c(S(=O)(=O)NCCc2ccccn2)c(C)c1C`, the max response rises from -7.91% to -3.58%.

Compared with `COc1ccc(C)cc1NC(=O)C(Sc1ccccc1)c1ccccc1` (stereo unspecified), `CNC(=O)CSc1nnc(CCc2ccccc2)n1-c1ccccc1` is higher in max response: -3.77% for the first, 1.1% for the second.

Compared with `CC1CCN(C(=O)c2ccc3c(=O)n4c(nc3c2)CCCCC4)CC1`, `Cc1nc(N2CCC(C)CC2)c2c(C)c(C(=O)Nc3cc(F)ccc3C)sc2n1` is lower in max response: 14.9% for the first, 4.36% for the second.

Compared with `COc1ccc(OCC(=O)NCCS(=O)(=O)N2CCN(c3ccc(F)cc3)CC2)cc1`, `COc1ccc(N2CCN(C3CCCCC3NS(=O)(=O)c3ccccc3)CC2)cc1` (stereo unspecified) is lower in max response: 13.1% for the first, -5.98% for the second.

First: NC(=O)CN1CCCC1c1ccc2c(c1)OCCO2 (stereo unspecified)
Second: CN(CCC1CCOCC1)C(=O)CC1C(=O)NCCN1Cc1cccc(F)c1 (stereo unspecified)
The max response of the first is higher: 10.4% for the first, -2.83% for the second.

First: Cc1ccc(-n2c(SCC(=O)N/N=C/C=C/c3ccccc3[N+](=O)[O-])nc3ccccc3c2=O)cc1
Second: CCn1c(SCC(=O)N/N=C/C=C/c2ccccc2[N+](=O)[O-])nnc1-c1ccccc1
The max response of the first is lower: -7.24% for the first, 8.3% for the second.

Going from `OC(COc1ccc(Br)cc1)CN1CCCC1` (stereo unspecified) to `O=C(O)C1CCCN1S(=O)(=O)c1ccc(Br)cc1` (stereo unspecified), the max response falls from -1.85% to -3.32%.

Compared with `COc1ccc(S(=O)(=O)NC(C)C(=O)NCc2ccncc2)cc1Cl` (stereo unspecified), `CC(NC(=O)c1cccc2ccccc12)c1ccc2c(c1)CCCC2` (stereo unspecified) is higher in max response: -5.01% for the first, -1.47% for the second.

Going from `CCn1c(=S)[nH]c2sc3c(c2c1=O)CCCCC3` to `O=C(C1=C[C@H](c2ccc(C(F)(F)F)cc2)C[C@H](OCc2ccc(CO)cc2)O1)N1CCN(Cc2ccccc2)CC1`, the max response rises from -1.45% to -1.19%.

Compared with `Cc1ccc(NC(=S)N(CCCN2CCC(C)CC2)Cc2ccco2)cc1`, `CCCCNC(=O)CN1C(=O)NC(Cc2ccccc2)(Cc2ccccc2)C1=O` is lower in max response: -1.16% for the first, -4.58% for the second.

For `CCNC(=S)NNC(=O)Cc1ccccc1`, the max response was -1.87%.

In the case of `CNS(=O)(=O)c1ccc(NC(=O)Nc2ccc3c(c2)OCO3)cc1`, the max response is reported as 46.9% (active).
For `Cc1cccc(NC(=O)Nc2ccc3c(c2)OCO3)n1`, the max response was 45.7% (active).
For `Cc1cccc(NC(=O)/C=C/c2ccc3c(c2)OCO3)n1`, the max response was 64.4% (active).
With `COc1ccccc1/C=C/C1=NC(=C\N(C)C)/C(=O)O1` the max response was 10.1% (active).
In the case of `CCC(=O)Nc1nc(C)c(C(=O)Nc2cccc(Cl)c2)s1`, the max response is reported as 16.2% (active).
With `O=C(CC1N=C2c3ccccc3N=C(SCc3ccccc3Cl)N2C1=O)NCc1ccco1` (stereo unspecified) the max response was 18% (active).
With `CC(=O)c1cnc(-c2ccccc2)s1` the max response was 35.2% (active).
In the case of `Cc1ccc2nc(/C(C#N)=C\c3ccc(OC(=O)c4cccs4)cc3)[nH]c2c1`, the max response is reported as 29.1% (active).
With `O=C(Nc1ccon1)c1sc2ccccc2c1Cl` the max response was 64.4% (active).
For `CN(CC(=O)NCc1ccc(Cl)cc1)S(=O)(=O)c1cccs1`, the max response was 10.2% (active).
With `O=C(CSc1nc2ccccc2[nH]1)N/N=C/C=C\c1ccccc1[N+](=O)[O-]` the max response was 13.8% (active).
In the case of `COc1ccc(NCCc2ccccn2)cc1`, the max response is reported as 30.6% (active).
For `Cc1c(CNCCc2ccccc2)c(C(=O)O)c(C)n1-c1ccccc1`, the max response was 12.6% (active).
With `Cc1ccc2cc(C)c(N3CCC(C)CC3)nc2c1` the max response was 23.2% (active).
With `Cc1ccc(NC(=S)N(Cc2ccco2)C(C)c2cccs2)cc1` (stereo unspecified) the max response was 15.6% (active).
For `CC(C)(C)c1ccc(C(=O)NNC(=O)Cc2ccccc2)cc1`, the max response was 37.7% (active).
